Data from PubChem BioAssay (NCI).
Values joined by “and” are separate entries in the source; they are usually repeats but may differ in a detail not shown here. Equal entries are not always repeated. This is part of a sample that, as a whole, favours compounds with a hit. Of some 83,000 tested, about 20% had one in any assay.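 Treatment: one concentration, 48 hours, 96-well format. Scoring: percent growth, with anything below 10 considered active.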 Active and inactive are the calls of the source.

Tests used:
Assay in all cases: NCI-60 one-dose screen, 48 h (100 = growth as untreated, 0 = no growth, -100 = all killed)
Details in all cases: 10 µM unless noted
HCT-15 colon = tested on: HCT-15 colon
HT29 colon = tested on: HT29 colon
SNB-75 CNS = tested on: SNB-75 CNS
SNB-19 CNS = tested on: SNB-19 CNS
U251 CNS = tested on: U251 CNS
PC-3 prostate = tested on: PC-3 prostate
SK-MEL-5 melanoma = tested on: SK-MEL-5 melanoma
UACC-62 melanoma = tested on: UACC-62 melanoma
LOX IMVI melanoma = tested on: LOX IMVI melanoma
SK-MEL-28 melanoma = tested on: SK-MEL-28 melanoma

Measured: growth

N#Cc1ccccc1OCC(=O)Nc1nc2c(s1)COc1ccccc1-2
inactive: HCT-15 colon 103% | HT29 colon 104% | SNB-75 CNS 82.7% | SNB-19 CNS 102% | U251 CNS 98.8% | PC-3 prostate 102% | SK-MEL-5 melanoma 103% | UACC-62 melanoma 82.4% | LOX IMVI melanoma 90.6% | SK-MEL-28 melanoma 116%

COc1ccc(/C=C/C(=O)c2cc3c(N)c(C(=O)Nc4ccccc4Cl)sc3nc2C)cc1
inactive: HCT-15 colon 54.2% | HT29 colon 39.2% | SNB-19 CNS 44.7% | U251 CNS 31.7% | PC-3 prostate 59.2% | LOX IMVI melanoma 48.2% | SK-MEL-28 melanoma 42%
active: SNB-75 CNS -6.43% | SK-MEL-5 melanoma -56.1% | UACC-62 melanoma -1.92%

O=C1C(Nc2ccc(Cl)cc2)=C(I)C(=O)c2ncccc21
inactive: HT29 colon 43.1% | SNB-75 CNS 19.4% | SNB-19 CNS 69.3% | U251 CNS 30.3% | PC-3 prostate 37.1% | SK-MEL-28 melanoma 39%
active: HCT-15 colon -40.4% | SK-MEL-5 melanoma -39.8% | UACC-62 melanoma -7.27% | LOX IMVI melanoma -68.6%

COc1cc(C=O)ccc1Oc1ccc([N+](=O)[O-])cc1[N+](=O)[O-]
inactive: HCT-15 colon 108% | HT29 colon 108% | SNB-75 CNS 93.1% | SNB-19 CNS 90.3% | U251 CNS 93.2% | PC-3 prostate 94.4% | SK-MEL-5 melanoma 98.6% | UACC-62 melanoma 82.3% | LOX IMVI melanoma 82% | SK-MEL-28 melanoma 107%

N#Cc1c(N)nnn1Cc1cc(=O)oc2ccc(O)cc12
inactive: HCT-15 colon 110% | HT29 colon 102% | SNB-75 CNS 100% | SNB-19 CNS 102% | U251 CNS 103% | PC-3 prostate 97.3% | SK-MEL-5 melanoma 97.9% | UACC-62 melanoma 99.9% | LOX IMVI melanoma 102% | SK-MEL-28 melanoma 112%

COc1ccc(NC(=O)Nc2ccccc2CNc2nc(Nc3ccc(OCCN4CCCC4)cc3)ncc2Cl)cc1
inactive: SNB-19 CNS 33.9% | PC-3 prostate 23.3%
active: HCT-15 colon 5.09% | HT29 colon 3.08% | SNB-75 CNS -47.8% | U251 CNS -15.2% | SK-MEL-5 melanoma -40.6% | UACC-62 melanoma -53.4% | LOX IMVI melanoma -99% | SK-MEL-28 melanoma -77.7%

C#CCn1cnc2cnc(Nc3cccc(NC(=O)CCl)c3)nc21
inactive: SNB-19 CNS 11.5% [6.25 µM] | PC-3 prostate 18.9% [6.25 µM] | SK-MEL-28 melanoma 14.5% [6.25 µM]
active: HCT-15 colon 6.26% [6.25 µM] | HT29 colon 0.208% [6.25 µM] | SNB-75 CNS -28.7% [6.25 µM] | U251 CNS -49.2% [6.25 µM] | SK-MEL-5 melanoma -59.4% [6.25 µM] | UACC-62 melanoma -23.1% [6.25 µM] | LOX IMVI melanoma -48.6% [6.25 µM]

CCN1CCN(C(=O)[C@]23CC[C@@H](C)[C@H](C)[C@@H]2C2=CC[C@@H]4[C@@]5(C)CCC(=O)C(C)(C)[C@@H]5CC[C@@]4(C)[C@]2(C)CC3)CC1
inactive: SNB-19 CNS 20.9%
active: HCT-15 colon 8.58% | HT29 colon -12% | SNB-75 CNS -3.49% | U251 CNS -44.9% | PC-3 prostate 4.66% | SK-MEL-5 melanoma -84.1% | UACC-62 melanoma -46.1% | LOX IMVI melanoma -85.2% | SK-MEL-28 melanoma -64.7%

Cc1cc(N2CCN(CC(=O)Nc3ccc4c(ccn4Cc4ccccc4)c3)CC2)nc(N2CCCCCC2)n1
inactive: HCT-15 colon 28.2% | SNB-75 CNS 66.6% | SNB-19 CNS 57.3% | U251 CNS 38.4% | PC-3 prostate 28.2% | UACC-62 melanoma 43.2% | LOX IMVI melanoma 34.9% | SK-MEL-28 melanoma 63.4%
active: HT29 colon 5.17%

COc1ccc(C(=O)c2ccc(OC)c(OC)c2OC)cc1
active: SNB-75 CNS -3.95%
4.69% (active) and 12.7% (inactive): HT29 colon
inactive: HCT-15 colon 26.6% and 27.2% | SNB-19 CNS 43.6% and 41.7% | U251 CNS 31.3% and 26.2% | PC-3 prostate 35.5% and 32.9% | UACC-62 melanoma 40.8% and 50.7% | LOX IMVI melanoma 34.3% and 39.8% | SK-MEL-28 melanoma 45.3% and 50.3%

COc1cc(CO)cc2cc3ccccc3nc12
inactive: HCT-15 colon 106% | HT29 colon 103% | SNB-75 CNS 74.7% | SNB-19 CNS 97.1% | U251 CNS 99.2% | PC-3 prostate 104% | SK-MEL-5 melanoma 105% | UACC-62 melanoma 98.7% | LOX IMVI melanoma 100% | SK-MEL-28 melanoma 113%

CCOC(=O)c1c(-c2ccc(OC)cc2)c(C#N)c2c(C#N)c(N)nn2c1N
inactive: HCT-15 colon 22.6% | SNB-75 CNS 43.4% | SNB-19 CNS 31.2% | U251 CNS 15.8% | PC-3 prostate 40% | UACC-62 melanoma 13.1% | LOX IMVI melanoma 28.3% | SK-MEL-28 melanoma 44.8%
active: HT29 colon 6.58%

O=C1C(=C(O)c2ccccc2)C(=O)c2ccccc21
inactive: HCT-15 colon 102% | HT29 colon 109% | SNB-75 CNS 76.5% | SNB-19 CNS 98.1% | U251 CNS 109% | PC-3 prostate 94.5% | UACC-62 melanoma 96% | LOX IMVI melanoma 99% | SK-MEL-28 melanoma 105%

O=C(CCN1CCOCC1)Nc1cccc(-n2cc(-c3ccncc3)c(-c3ccc(Cl)c(O)c3)n2)c1
active: HT29 colon -7.51% | SNB-75 CNS -1.7%
inactive: HCT-15 colon 28.5% | SNB-19 CNS 48.8% | U251 CNS 27.7% | PC-3 prostate 11.4% | UACC-62 melanoma 43.1% | LOX IMVI melanoma 23.1% | SK-MEL-28 melanoma 49.6%

O=C1/C(=C/c2cn(-c3ccccc3)nc2-c2ccccc2)SC(=S)N1c1ccc(Cl)cc1
inactive: HCT-15 colon 73% | HT29 colon 99.1% | SNB-75 CNS 90.4% | SNB-19 CNS 71.9% | U251 CNS 57.2% | PC-3 prostate 56.8% | UACC-62 melanoma 57.5% | LOX IMVI melanoma 63.3% | SK-MEL-28 melanoma 73.5%

ON=C1CCCCCCCC1
inactive: HCT-15 colon 105% | HT29 colon 104% and 110% | SNB-75 CNS 101% and 80.7% | SNB-19 CNS 106% and 104% | U251 CNS 107% and 110% | PC-3 prostate 95.3% and 104% | UACC-62 melanoma 103% and 110% | LOX IMVI melanoma 95.4% and 102% | SK-MEL-28 melanoma 105% and 113%

COc1cc(CNC(=O)CCCC/C=C/C(C)C)ccc1OCc1cn(-c2ccc([N+](=O)[O-])cc2)nn1
inactive: HCT-15 colon 96.2% | HT29 colon 98.1% | SNB-75 CNS 83.9% | SNB-19 CNS 97.4% | U251 CNS 86.4% | PC-3 prostate 78% | UACC-62 melanoma 69.3% | LOX IMVI melanoma 89.5% | SK-MEL-28 melanoma 102%

CCN(CC)/C([O-])=c1\cccc\c1=C1\N=C(c2ccccc2)N=C1[n+]1ccc(-c2ccccc2)cc1
inactive: HCT-15 colon 101% | HT29 colon 106% | SNB-75 CNS 93.7% | SNB-19 CNS 99.5% | U251 CNS 97.7% | PC-3 prostate 92.8% | UACC-62 melanoma 93.6% | LOX IMVI melanoma 91.6% | SK-MEL-28 melanoma 106%

Nc1nc2c(s1)CCc1cn(S(=O)(=O)c3ccccc3)cc1-2
inactive: HCT-15 colon 98.3% and 99.3% | HT29 colon 106% | SNB-75 CNS 80.5% and 89.9% | SNB-19 CNS 94.6% and 97% | U251 CNS 80.3% and 97.7% | PC-3 prostate 75.6% and 84.4% | UACC-62 melanoma 79.4% and 96.3% | LOX IMVI melanoma 84.1% and 104% | SK-MEL-28 melanoma 113% and 104%

Nc1[nH]nc(Nc2ccccc2)c1-c1nc2ccccc2s1
inactive: HCT-15 colon 11.1% | HT29 colon 58.5% | SNB-75 CNS 44.2% | SNB-19 CNS 34% | U251 CNS 22% | PC-3 prostate 14.9% | UACC-62 melanoma 27.2% | SK-MEL-28 melanoma 35.4%
active: LOX IMVI melanoma -79.1%

CNC(=O)c1cc(Oc2ccc3nc(NC(=O)Nc4ccc(C(F)(F)F)cc4)sc3c2)ccn1
inactive: HCT-15 colon 54.2% | HT29 colon 78.4% | SNB-75 CNS 29.1% | SNB-19 CNS 79.3% | U251 CNS 22.4% | PC-3 prostate 58.8% | UACC-62 melanoma 56% | LOX IMVI melanoma 48.1% | SK-MEL-28 melanoma 68.9%
